Measured values: PubChem BioAssay
The source made the active and inactive calls.

How the values were obtained:
[1] = test system: Plasmodium falciparum Sir2 (PF13_0152, Sir2A); test: pfSir2 binders on small-molecule microarrays, primary screen, biochemical, small-molecule microarray, 635 nm fluorescence (AID 1098); details: small-molecule microarray binding, fluorescence 635 nm; higher = more signal;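 also: score merges spot fluorescence intensity with its signal-to-noise ratio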
[2] = small-molecule microarray binders of probe aDKK1, primary screen, biochemical, biotinylated probe, 635/667 nm fluorescence (AID 1099); details: higher = more signal;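 also: score merges 667nm spot fluorescence with signal to noise across triplicate slides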
[3] = small-molecule microarray binders of probe aCHRDL2, primary screen, biochemical, biotinylated probe, 635/667 nm fluorescence (AID 1100); details: higher = more signal
[4] = splicing luciferase reporter signal modulators, primary screen, spliceosome inhibition project, cell-based, HEK293, splice +/- reporter (AID 1101); details: luminescence, 24 h, higher = more signal, called active from +8 up or from −8 down;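 also: HEK293 cells carrying a splicing-competent luciferase reporter gene; test concentration not given here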
[5] = biological target: Fibroblast growth factor 10 (Homo sapiens) (UniProt O15520); test: FGF10 binders on small-molecule microarrays, primary screen, biochemical, small-molecule microarray, 635 nm fluorescence (AID 1102); details: FGF10 binding, fluorescence 635 nm, higher = more signal
[6] = test system: glycogen synthase kinase-3 (GSK3A per assay name; protocol says GSK3B); test: GSK3 binders on small-molecule microarrays, primary screen, biochemical, small-molecule microarray, 635 nm fluorescence, GSK3A (AID 1103); details: small-molecule microarray binding, fluorescence 635 nm; higher = more signal; also: the record names both GSK3A and GSK3B
[7] = biological target: Epidermal growth factor receptor (Homo sapiens) (UniProt P00533); test: EGFR binders on small-molecule microarrays, primary screen, biochemical, small-molecule microarray, 635 nm fluorescence (AID 1104); details: EGFR binding, higher = more signal;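 also: score merges 667 nm emission intensity with spot signal to noise over triplicate slides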
[8] = biological target: Follistatin-related protein 3 (Homo sapiens) (UniProt O95633); test: FSTL3 binders on small-molecule microarrays, primary screen, biochemical, small-molecule microarray, 635 nm fluorescence (AID 1105); details: FSTL3 binding, higher = more signal;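 also: score merges emission near 667 nm and signal to noise per printed spot across three slides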
[9] = biological target: Dickkopf-related protein 1 (Homo sapiens) (UniProt O94907); test: DKK1 binders on small-molecule microarrays, primary screen, biochemical, small-molecule microarray, 635 nm fluorescence scan (AID 1106); details: DKK1 binding, higher = more signal;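 also: score merges emission near 667 nm with signal to noise over three replicate slides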
[10] = test system: Inhibin beta A chain (activin A); test: INHBA (activin A) binders on microarrays, primary screen, biochemical, small-molecule microarray, 635 nm fluorescence scan (AID 1107); details: small-molecule microarray binding, higher = more signal;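 also: mouse activin A protein probed at 4.33 µg/mL on printed slides; score merges bound-protein fluorescence near 667 nm with spot signal-to-noise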
[11] = test system: Human papillomavirus type 1a protein E7 (residues 44-93); test: HPV1a E7 fragment binders on microarrays, primary screen, biochemical, small-molecule microarray, residues 44-93, 635 nm fluorescence (AID 1108); details: small-molecule microarray binding, fluorescence 635 nm; higher = more signal;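 also: E7 fragment applied at 1 µg/mL in TBST for 1 h at 4 C; score combines spot fluorescence with its signal to noise ratio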
[12] = modulators of HCV replicon luciferase signal, primary screen, HCV replication inhibitor project, Huh7 cells, luciferase reporter (AID 1109); details: 48 h, higher = more signal;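 also: huh7 hepatoma cells harbouring a luciferase neomycin HCV replicon reporter; luciferase luminescence as measure of HCV replicon replication; test concentration not given here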
[13] = biological target: Left-right determination factor 2 (Homo sapiens) (UniProt O00292); test: LEFTY2 binders on small-molecule microarrays, primary screen, biochemical, small-molecule microarray, 635 nm fluorescence scan (AID 1110); details: LEFTY2 binding, higher = more signal
[14] = biological target: Calmodulin-1 (Homo sapiens) (UniProt P0DP23); test: CALM1 binders on microarrays, EGTA buffer, profiling panel, biochemical, small-molecule microarray, Cy5-labelled CALM1 (AID 1111); details: Cy5-CALM1 binding fluorescence, higher = more signal;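 also: labelled calmodulin applied in Tris saline Tween buffer holding calcium plus EGTA and DTT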
[15] = biological target: Calmodulin-1 (Homo sapiens) (UniProt P0DP23); test: calcium-bound CALM1 binders on microarrays, profiling panel, artefact control for SMM control-protein annotation, biochemical, small-molecule microarray, Cy5-labelled CALM1, plus calcium (AID 1112); details: Cy5-CALM1 binding fluorescence, higher = more signal;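 also: score merges spot fluorescence with signal to noise from triplicate slides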
[16] = small-molecule microarray binders of probe aWnt5a, primary screen, biochemical, biotinylated probe, 635/667 nm fluorescence (AID 1113); details: higher = more signal;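 also: score merges 667 nm fluorescence intensity with signal-to-noise per printed feature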
[17] = small-molecule microarray binders of probe aShh, primary screen, biochemical, biotinylated probe, 635/667 nm fluorescence (AID 1114); details: higher = more signal;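 also: probe is biotin-labelled aShh protein from a stem cell growth factor screen; measures binding of labelled protein to compounds printed on the slide; score merges feature fluorescence at 667 nm with signal-to-noise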
[18] = small-molecule microarray binders of probe aNog, primary screen, biochemical, biotinylated probe, 635/667 nm fluorescence (AID 1115); details: higher = more signal;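 also: probe is biotinylated aNog protein used at 0.15 µg/mL for 1 h at 4 C; z-score combines 667 nm fluorescence of each spot with its signal to noise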
[19] = biological target: Torsin-1A-interacting protein 1 (Homo sapiens) (UniProt Q5JTV8); test: LAP1 binders from COS7 cell lysate, primary screen, small-molecule microarray, 635/667 nm fluorescence (AID 1116); details: COS7-hLAP1 lysate binding, 635 nm fluorescence, higher = more signal
[20] = biological target: Alpha-bungarotoxin (Bungarus multicinctus) (UniProt P60615); test: alpha-bungarotoxin binders on microarray, profiling panel, artefact control for SMM control protein annotation, biochemical, small-molecule microarray, Alexa647 label, 635/667 nm fluorescence (AID 1117); details: alpha-BTX-A647 binding fluorescence, higher = more signal
Alpha-bungarotoxin (Bungarus multicinctus), sequence (P60615 whole entry, looked up): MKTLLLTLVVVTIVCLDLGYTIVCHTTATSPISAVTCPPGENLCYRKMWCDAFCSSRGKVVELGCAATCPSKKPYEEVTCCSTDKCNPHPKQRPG

Dickkopf-related protein 1 (Homo sapiens), sequence (O94907 whole entry, looked up): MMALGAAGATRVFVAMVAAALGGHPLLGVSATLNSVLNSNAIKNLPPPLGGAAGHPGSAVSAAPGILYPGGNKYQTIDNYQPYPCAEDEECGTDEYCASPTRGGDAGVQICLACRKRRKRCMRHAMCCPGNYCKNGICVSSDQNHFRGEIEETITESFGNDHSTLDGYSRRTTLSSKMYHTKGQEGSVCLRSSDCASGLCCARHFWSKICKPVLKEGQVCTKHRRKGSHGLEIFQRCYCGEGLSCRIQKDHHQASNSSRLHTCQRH
Follistatin-related protein 3 (Homo sapiens), sequence (O95633 whole entry, looked up): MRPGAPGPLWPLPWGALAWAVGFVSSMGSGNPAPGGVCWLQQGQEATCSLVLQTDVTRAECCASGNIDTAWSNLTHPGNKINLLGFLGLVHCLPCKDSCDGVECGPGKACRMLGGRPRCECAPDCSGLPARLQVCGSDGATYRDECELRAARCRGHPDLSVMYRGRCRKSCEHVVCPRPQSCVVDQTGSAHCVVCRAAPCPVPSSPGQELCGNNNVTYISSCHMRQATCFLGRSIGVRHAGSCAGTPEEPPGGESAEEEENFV
Fibroblast growth factor 10 (Homo sapiens), sequence (O15520 whole entry, looked up): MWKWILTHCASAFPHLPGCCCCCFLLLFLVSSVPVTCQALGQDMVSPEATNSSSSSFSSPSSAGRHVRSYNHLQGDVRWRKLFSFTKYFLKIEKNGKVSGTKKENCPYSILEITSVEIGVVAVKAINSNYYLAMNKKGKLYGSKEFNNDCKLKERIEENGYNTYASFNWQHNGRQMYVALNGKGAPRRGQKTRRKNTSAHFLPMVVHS
Torsin-1A-interacting protein 1 (Homo sapiens), sequence (Q5JTV8 whole entry, looked up): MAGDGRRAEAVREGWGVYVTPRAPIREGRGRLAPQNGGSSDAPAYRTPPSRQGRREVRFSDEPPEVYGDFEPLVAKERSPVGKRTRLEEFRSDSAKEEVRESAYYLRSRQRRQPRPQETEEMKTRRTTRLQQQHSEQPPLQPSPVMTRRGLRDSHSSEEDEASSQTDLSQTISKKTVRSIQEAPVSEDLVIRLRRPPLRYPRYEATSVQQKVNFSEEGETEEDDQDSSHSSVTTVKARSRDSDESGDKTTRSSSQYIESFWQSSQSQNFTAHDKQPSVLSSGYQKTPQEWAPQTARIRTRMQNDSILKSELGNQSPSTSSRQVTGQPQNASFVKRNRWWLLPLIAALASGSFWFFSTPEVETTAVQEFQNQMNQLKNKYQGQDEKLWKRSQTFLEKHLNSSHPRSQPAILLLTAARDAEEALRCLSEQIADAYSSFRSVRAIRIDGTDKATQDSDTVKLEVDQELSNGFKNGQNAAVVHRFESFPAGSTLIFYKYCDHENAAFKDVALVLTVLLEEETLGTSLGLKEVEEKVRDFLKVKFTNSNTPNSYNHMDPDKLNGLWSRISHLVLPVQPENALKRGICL
Epidermal growth factor receptor (Homo sapiens), sequence (P00533 whole entry, looked up): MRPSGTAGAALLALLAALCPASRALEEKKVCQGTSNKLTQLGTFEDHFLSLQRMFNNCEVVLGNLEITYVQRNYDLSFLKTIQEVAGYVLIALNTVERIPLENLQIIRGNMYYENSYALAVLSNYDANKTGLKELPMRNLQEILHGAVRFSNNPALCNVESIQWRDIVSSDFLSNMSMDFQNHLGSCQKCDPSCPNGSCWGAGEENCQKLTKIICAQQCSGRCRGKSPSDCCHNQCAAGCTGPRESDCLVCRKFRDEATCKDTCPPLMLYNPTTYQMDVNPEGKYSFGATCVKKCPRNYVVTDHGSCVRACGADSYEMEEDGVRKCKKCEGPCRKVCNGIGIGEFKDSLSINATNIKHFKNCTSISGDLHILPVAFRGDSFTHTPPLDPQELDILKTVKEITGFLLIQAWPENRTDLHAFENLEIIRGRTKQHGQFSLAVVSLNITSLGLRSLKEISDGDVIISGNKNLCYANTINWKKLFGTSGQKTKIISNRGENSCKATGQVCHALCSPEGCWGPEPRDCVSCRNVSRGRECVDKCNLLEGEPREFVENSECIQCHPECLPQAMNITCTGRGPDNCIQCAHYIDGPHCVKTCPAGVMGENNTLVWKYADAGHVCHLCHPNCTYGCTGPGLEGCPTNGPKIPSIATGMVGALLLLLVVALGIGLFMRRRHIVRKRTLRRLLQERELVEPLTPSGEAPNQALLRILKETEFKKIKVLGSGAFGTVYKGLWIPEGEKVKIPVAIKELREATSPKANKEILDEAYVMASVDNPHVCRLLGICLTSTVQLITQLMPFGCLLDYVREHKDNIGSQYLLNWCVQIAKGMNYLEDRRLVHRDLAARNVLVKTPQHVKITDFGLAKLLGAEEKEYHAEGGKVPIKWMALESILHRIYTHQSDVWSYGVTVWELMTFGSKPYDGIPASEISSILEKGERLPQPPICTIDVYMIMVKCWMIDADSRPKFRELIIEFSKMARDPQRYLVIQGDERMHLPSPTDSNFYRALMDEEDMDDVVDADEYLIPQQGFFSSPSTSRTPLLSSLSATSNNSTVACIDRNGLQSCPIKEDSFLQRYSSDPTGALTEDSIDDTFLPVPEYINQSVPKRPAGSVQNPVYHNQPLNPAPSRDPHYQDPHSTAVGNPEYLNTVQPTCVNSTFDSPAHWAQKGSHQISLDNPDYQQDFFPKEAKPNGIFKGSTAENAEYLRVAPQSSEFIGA
Left-right determination factor 2 (Homo sapiens), sequence (O00292 whole entry, looked up): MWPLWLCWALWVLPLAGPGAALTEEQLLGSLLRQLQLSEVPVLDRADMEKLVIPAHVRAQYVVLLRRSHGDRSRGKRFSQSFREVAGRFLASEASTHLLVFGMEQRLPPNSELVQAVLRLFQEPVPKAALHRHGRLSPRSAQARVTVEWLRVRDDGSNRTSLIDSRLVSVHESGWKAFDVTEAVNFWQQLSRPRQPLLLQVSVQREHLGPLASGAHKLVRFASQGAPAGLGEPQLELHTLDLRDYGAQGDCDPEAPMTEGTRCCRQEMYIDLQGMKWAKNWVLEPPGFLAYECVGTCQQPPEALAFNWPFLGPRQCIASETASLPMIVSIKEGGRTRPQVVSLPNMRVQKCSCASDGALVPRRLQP

## O=C1O[C@H](c2ccccc2)[C@H](c2ccccc2)N2[C@H]1[C@@H](C(=O)O)[C@]1(C(=O)Nc3ccc(C#CCCO)cc31)[C@H]2c1ccccc1OCCO
[1]
  composite z-score: 0.582
[2]
  composite z-score: -0.445
[3]
  composite z-score: 0.094
[4]
  z-score: -0.888 (inactive)
[5]
  composite z-score: 0.258
[6]
  composite z-score: -0.532
[7]
  composite z-score: -0.329
[8]
  composite z-score: -0.224
[9]
  composite z-score: -0.0493
[10]
  composite z-score: 0.671
[11]
  composite z-score: 1.24
[12]
  z-score: -0.488
[13]
  composite z-score: -0.587
[14]
  composite z-score: 0.4
[15]
  composite z-score: 0.0772
[16]
  composite z-score: -0.139
[17]
  composite z-score: 0.0141
[18]
  composite z-score: -0.539
[19]
  composite z-score: 0.182
[20]
  composite z-score: 0.649

## CCOC(=O)C[C@H]1[C@H](OC(=O)c2ccc(C(=O)c3ccccc3)cc2)[C@@H](NC(=O)C2CCCCC2)c2cc(OCCCO)ccc2N1C(=O)c1ccc2ccccc2n1
[1]
  composite z-score: 0.698
[2]
  composite z-score: -0.0699
[3]
  composite z-score: -0.125
[4]
  z-score: 0.112 (inactive)
[5]
  composite z-score: 0.839
[6]
  composite z-score: 0.432
[7]
  composite z-score: 0.34
[8]
  composite z-score: 1.03
[9]
  composite z-score: 0.595
[10]
  composite z-score: 0.456
[11]
  composite z-score: 1.3
[12]
  z-score: 0.0574
[13]
  composite z-score: 0.752
[14]
  composite z-score: 0.711
[15]
  composite z-score: -0.102
[16]
  composite z-score: 0.0552
[17]
  composite z-score: -0.243
[18]
  composite z-score: -0.244
[19]
  composite z-score: 0.805
[20]
  composite z-score: 0.673

## CCCC1(C(=O)OC)C=C2C(=C(C)C(=O)C2C)CN1 (stereo not given)
[1]
  composite z-score: -0.79
[2]
  composite z-score: 0.719
[3]
  composite z-score: 0.974
[4]
  z-score: 0.888 (inactive)
[5]
  composite z-score: 0.168
[6]
  composite z-score: -0.636
[7]
  composite z-score: 0.0023
[8]
  composite z-score: -0.105
[9]
  composite z-score: -0.238
[10]
  composite z-score: 1.57
[11]
  composite z-score: -0.75
[12]
  z-score: -0.442
[13]
  composite z-score: -0.569
[14]
  composite z-score: -0.119
[15]
  composite z-score: 0.881
[16]
  composite z-score: -0.0512
[17]
  composite z-score: 0.0141
[18]
  composite z-score: 0.929
[19]
  composite z-score: 0.635
[20]
  composite z-score: -0.14

## CCOC(=O)C[C@H]1[C@H](OC(=O)c2ccccc2-c2ccccc2)[C@@H](NC(=O)c2ccc3ccccc3c2)c2cc(OCCCO)ccc2N1C(=O)c1ccccc1
[1]
  composite z-score: 0.162
[2]
  composite z-score: -0.154
[3]
  composite z-score: -0.559
[4]
  z-score: -0.314 (inactive)
[5]
  composite z-score: 0.792
[6]
  composite z-score: 0.601
[7]
  composite z-score: 0.505
[8]
  composite z-score: 0.741
[9]
  composite z-score: 0.427
[10]
  composite z-score: -0.124
[11]
  composite z-score: 0.461
[12]
  z-score: -1.27
[13]
  composite z-score: 0.596
[14]
  composite z-score: -0.09
[15]
  composite z-score: -0.332
[16]
  composite z-score: -0.0981
[17]
  composite z-score: -0.291
[18]
  composite z-score: 0.0043
[19]
  composite z-score: 0.228
[20]
  composite z-score: 0.789

## COCCOC(=O)N1C(=O)[C@@]2(c3cc(C#CC4=CCCCC4)ccc31)[C@H](c1ccccc1OCCO)N1[C@H](c3ccccc3)[C@H](c3ccccc3)OC(=O)[C@H]1[C@@H]2C(=O)N1CCN(c2ncccn2)CC1
[1]
  composite z-score: 0.749
[2]
  composite z-score: -0.149
[3]
  composite z-score: -0.513
[4]
  z-score: -1.46 (inactive)
[5]
  composite z-score: 0.751
[6]
  composite z-score: 1.28
[7]
  composite z-score: 0.502
[8]
  composite z-score: 1.06
[9]
  composite z-score: 0.489
[10]
  composite z-score: 0.333
[11]
  composite z-score: 1.28
[12]
  z-score: -2.1
[13]
  composite z-score: 0.718
[14]
  composite z-score: 0.501
[15]
  composite z-score: 0.466
[16]
  composite z-score: -0.206
[17]
  composite z-score: 0.0048
[18]
  composite z-score: -0.404
[19]
  composite z-score: 0.0174
[20]
  composite z-score: 0.511

## Cc1ccc(S[C@]2(C(=O)NCCN3CCOCC3)CC(=O)N(Cc3ccccc3Cl)[C@@H]2c2ccc(CO)cc2I)cc1
[1]
  composite z-score: 1.65
[2]
  composite z-score: -0.831
[3]
  composite z-score: -0.0429
[4]
  z-score: -0.849 (inactive)
[5]
  composite z-score: 0.133
[6]
  composite z-score: -0.207
[7]
  composite z-score: -1.29
[8]
  composite z-score: -0.355
[9]
  composite z-score: -1.82
[10]
  composite z-score: 1.07
[11]
  composite z-score: 0.772
[12]
  z-score: -1.25
[13]
  composite z-score: -1.45
[14]
  composite z-score: 0.0002
[15]
  composite z-score: 0.154
[16]
  composite z-score: 0.522
[17]
  composite z-score: 0.464
[18]
  composite z-score: 2.2
[19]
  composite z-score: 2.35
[20]
  composite z-score: -0.903
